# Screening results deposited in PubChem BioAssay by National Center for Advancing Translational Sciences (NCATS).
# This is a sample that favours compounds with a hit; in the whole collection about 7.5% have one here.
# NPC1 prom act: NPC1 promoter activation; AID 485313; Huh7 NPC1 promoter luciferase reporter, 24 h; Potency, µM (titrated, usually from 9.22 µM), usual class: activators; 2.4% of 320,000 active; note: nearly all actives have a fitted effect of over 60% in size
#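 NPC1 promoter–luciferase Huh7 cells; 24 h compound; luminescence.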
# FLuc counter: firefly luciferase modulation, counter-screen for miR-21 project | P08659 | purified FLuc, Km substrates, luminescence inhibition | Potency, µM (series often up to 57.5 µM), actives largely listed as inhibitors | 6.9% of 360,000 active | AID 588342; note: nearly all actives have a fitted effect of over 55% in size
# Target sequence (P08659 whole entry, looked up): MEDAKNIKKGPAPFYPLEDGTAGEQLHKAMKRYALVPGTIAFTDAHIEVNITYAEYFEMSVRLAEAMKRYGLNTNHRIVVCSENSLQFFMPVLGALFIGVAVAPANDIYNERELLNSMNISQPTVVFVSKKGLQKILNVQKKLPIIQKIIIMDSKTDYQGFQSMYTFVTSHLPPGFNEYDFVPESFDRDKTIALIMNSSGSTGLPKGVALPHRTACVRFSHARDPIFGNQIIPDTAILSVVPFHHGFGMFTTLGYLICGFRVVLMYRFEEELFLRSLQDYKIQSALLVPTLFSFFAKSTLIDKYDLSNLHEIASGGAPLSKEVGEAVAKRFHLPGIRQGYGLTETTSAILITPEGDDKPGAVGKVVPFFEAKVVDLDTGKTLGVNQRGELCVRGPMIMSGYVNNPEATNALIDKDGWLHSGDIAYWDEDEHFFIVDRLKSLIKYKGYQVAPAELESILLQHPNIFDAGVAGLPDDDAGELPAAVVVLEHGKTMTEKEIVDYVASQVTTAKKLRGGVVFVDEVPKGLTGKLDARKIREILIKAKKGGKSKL
#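 Purified P. pyralis luciferase (10nM final) with 10uM D-luciferin and 10uM ATP (Km levels) in 50mM Tris acetate pH 7.5, 10mM Mg acetate, 0.01% Tween-20, 0.05% BSA; qHTS 6-point titration, ~60 µM downward; luminescence read.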
# ELG1 genotox: inducers of genotoxicity in HEK293T ELG1-luciferase cells; 1.3% of 330,000 active; HEK293T ELG1-luciferase reporter, luminescence, 16 h; Potency, µM (series often up to 46 µM), usual class: activators; AID 504466; note: nearly all actives have a fitted effect of over 60% in size
#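 Screening used a luciferase reporter fused to human ELG1 in HEK293T cells. Luminescence was read on a CCD plate imager after 16 hr exposure and 30 min ONE-Glo incubation.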
# SMN2 splice up: SMN2 splice variant enhancement; HEK293 SMN2-luciferase splicing reporter, luminescence, 30-36 h; Potency, µM (series often up to 46.1 µM), hits mostly activators; 2.8% of 210,000 active; AID 1458; note: nearly all actives have a fitted effect of over 55% in size
#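 HEK293 cells carry an SMN2 minigene-luciferase reporter in which exon 7 inclusion puts luciferase in frame. Cells were seeded at 2000 cells/well, attached for 10-12 hours, then exposed to compounds for 30-36 hours at 37C before ONE-Glo luminescence.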
# Luc counter: counter-screen: inhibitors of Kinase-Glo firefly luciferase; Q27757; 0.28% of 200,000 active; Kinase-Glo luciferase, ATP luminescence, 8 min; Potency, µM (highest dose often 38.3 µM), hits mostly inhibitors; note: nearly all actives have a fitted effect of over 60% in size
#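 Substrate mix (final 50 mM imidazole pH 7.2, 50 mM KCl, 7 mM MgCl2, 10 uM ATP, 0.01% Tween 20, 0.05% BSA) plus pin-tool compound, then Kinase-Glo detection mix; 8 min ambient, luminescence read.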
# Rab9 prom act: activators of Rab9 promoter | Huh7 Rab9 promoter-luciferase reporter, luminescence, 24 h | Potency, µM (series often up to 9.22 µM), usual class: activators | 2.8% of 320,000 active; note: nearly all actives have a fitted effect of over 60% in size
#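 Rab9 promoter-driven luciferase in stably transfected Huh7 cells; 1500 cells/well rested 2 h, exposed to compound in DMSO for 24 h at 37 °C, 5% CO2. Luminescence read 10 min after adding luciferase reagent at ambient temperature.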
# Numbers stand for hits; . = inactive; ? = inconclusive; / = no result given; [ ] = remark or other dose. Calls come from the whole dose curve; as a rule, active = well fitted curve in the direction sought with a large enough effect; inconclusive = small, poorly fitted or top-dose-only effect, or another doubt; inactive = no such curve, though single readings can be large; an effect the other way counts as inactive or inconclusive.
SMILES,NPC1 prom act,FLuc counter,ELG1 genotox,SMN2 splice up,Luc counter,Rab9 prom act
COc1ccc(NC(=O)CN(C)C(=O)c2cn(-c3ccccc3)nc2-c2cccs2)cc1,.,16.9µM,.,/,/,.
CC(=O)N1c2ccc(S(=O)(=O)NCC3CCC(C(=O)NCCC(C)C)CC3)cc2CC1C (stereo not given),/,.,/,/,/,/
Cc1nc(SCC(=O)Nc2ccccc2Cl)oc1C,.,.,.,/,/,.
Nc1cccc(C(F)(F)F)c1,/,/,/,.,/,/
CCN1CCN(Cc2ccc(NC(=O)Nc3ccc(SC)cc3)cc2)CC1,.,17µM,?,?,.,?
COc1cc(N)c(Cl)cc1C(=O)N[C@H]1CCN(CCCOc2ccc(F)cc2)C[C@@H]1OC,/,/,/,/,.,/
CC(OC(=O)/C=C/c1ccco1)C(=O)NC1CCCCC1C (stereo not given),.,.,.,/,/,.
COc1ccc(-c2cc(=O)n(-c3nc4ccccc4[nH]3)[nH]2)cc1,.,11µM,?,?,.,?
O=C(NCc1cccs1)C(=O)NCC1OCCCN1S(=O)(=O)c1ccccc1 (stereo not given),.,.,.,5.62µM,.,.
COc1cc(/C=C2\C(=O)ON=C2c2ccccc2)cc(Br)c1O,.,?,.,/,/,.
O=C(CNC(=O)c1ccccc1F)OCCCOC(=O)CNC(=O)c1ccccc1F,.,.,.,/,/,.
Cc1nn(C)c(C)c1C(C)NC(=O)c1cc(COc2ccc(F)c(F)c2)on1 (stereo not given),?,21µM,.,/,/,?
CC(C)(C)C(=O)Nc1ccc(NC(=O)c2ccco2)nc1,.,0.17µM,?,/,/,.
COC(=O)CC1C(=O)NCCN1C(=O)CSc1nnc(Nc2ccc(C)cc2)s1 (stereo not given),.,16.9µM,.,.,.,.
CCOc1ncccc1C(=O)Nc1ccc(F)c(F)c1,.,.,.,.,.,.
Oc1ccc(-c2nc(-c3ccc(F)cc3)c(-c3ccncc3)[nH]2)cc1,.,.,.,.,.,.
O=C(Cc1ccccc1)Nc1ccc(NC(=O)c2ccco2)nc1,2.2µM,17µM,?,?,.,2.5µM
O=C(CSc1nncs1)Nc1ccc(N2CCCCC2)cc1,.,13.5µM,.,/,/,.
COc1cccc2cc(-c3nc(-c4cccs4)no3)c(=O)oc12,/,0.076µM,/,.,/,/
Cc1cc(C)nc(Nc2ccc(C(=O)O)cc2)n1,3.55µM,15.1µM,?,11.2µM,.,1.78µM
C=CCOc1ccc2c(OC)c3ccoc3nc2c1OC,.,9.5µM,?,13µM,.,.
Oc1ccc2ccccc2c1CNc1ccc(Br)cn1,.,24µM,.,/,/,.
Cc1cc(C)cc(NC(=O)CSc2nnc(-c3ccccc3C)o2)c1,?,/,.,.,.,?
O=C(CNC(=O)c1cc(Cl)cc([N+](=O)[O-])c1)NC1CC1,/,/,.,/,/,/
Cc1cc(C(=O)N2CC(C)CC(C)C2)c(C)o1 (stereo not given),.,.,.,/,/,.
SMILES,NPC1 prom act,FLuc counter,ELG1 genotox,SMN2 splice up,Luc counter,Rab9 prom act
Cc1ccc(NC(=O)CSc2ccc(-c3ccccn3)nn2)cc1,.,.,?,.,.,.
C/C(CC(=O)Nc1ccc2c(c1)OCO2)=N\NC(=O)C(c1ccccc1)c1ccccc1,.,.,.,.,.,.
Cc1ccc(/C=N/NC(=O)C(O)c2ccccc2)o1 (stereo not given),.,.,.,/,/,.
O=C(O)C/C=C\CC(=O)O,/,/,/,.[9.22 µM],.[7.66 µM],/
CCOC(=O)C1CCCN(C(=O)Cn2ncn3c(cc4sc(CC)cc43)c2=O)C1 (stereo not given),/,.,/,.,/,/
CC(=O)Nc1ccc(S(=O)(=O)Nc2nc3ccccc3nc2Nc2ccc(S(N)(=O)=O)cc2)cc1,.,?,.,.,.,.
CCOc1ccccc1CNC(=O)c1ccc(Cn2c(SCc3ccccc3)nc3cccnc32)cc1,/,2.7µM,/,.,/,/
CCCc1nnc(NC(=O)Nc2ccccc2Cl)s1,/,?,/,15.8µM,/,/
COc1ccc(-c2noc(-c3ccc(C)cc3Cl)n2)cc1OC,/,?,/,.,/,/
O=C(O)COc1ccc(/C=C/c2nc(-c3ccccc3O)n[nH]2)cc1,.,11µM,.,/,/,.
Cc1cc(C(=O)N2CCN(c3ccc(F)cc3)CC2)c2c(C)nn(-c3cccc(Cl)c3C)c2n1,/,.,/,/,/,/
COc1ccc(CCNC(=O)c2cc(-c3ccc(C)c(C)c3)nc3ccccc23)cc1OC,/,2.69µM,/,/,/,/
N#C/C(=C\c1ccncc1)c1ccccn1,.,.,.,/,/,.
Cc1ccc(O)c(NC(=O)c2noc3c2CCCC3)c1,/,8.5µM,/,11µM,/,/
COc1ccc(-c2nc(C#N)c(NC(C)C)o2)cc1,?,13µM,.,.,.,?
Cc1ccn2cc(CNS(=O)(=O)c3cccs3)nc2c1,.,.,.,/,/,.
COc1cc(-c2nc3ccccc3s2)ccc1O,.,8.5µM,?,?,.,?
Cc1ccsc1/C=C1\CCc2ccccc2C1=O,?,0.19µM,?,10µM,10µM,0.794µM
O=C(c1cccc(COc2cccc3ccccc23)c1)N1CCCC1,?,17µM,.,22µM,.,2.5µM
N#CC1=C(N)Oc2c(oc(CO)cc2=O)C1c1ccsc1 (stereo not given),.,.,.,.,.,.[1.84 µM]
O=C(NC(=S)Nc1ccc(O)cc1)c1ccccc1Cl,?,?,?,?,.,3.98µM
CCNC(=O)c1sc2cc(C)ccc2c1Cl,?,10.7µM,?,.,.,3.16µM
CC(C)(C)c1ccc(C(=O)Nc2cccc3c(=O)[nH][nH]c(=O)c23)cc1,.,0.849µM,?,.,.,?
O=C(Nc1ccc2c(c1)N(C1CCCC1)C(=O)c1ccccc1S2)c1ccc(F)cc1,/,.,/,/,/,/
Cn1c(N)c(C(=O)COC(=O)c2ccccc2C(=O)c2ccc(Cl)c([N+](=O)[O-])c2)c(=O)n(C)c1=O,/,/,.,/,/,/
SMILES,NPC1 prom act,FLuc counter,ELG1 genotox,SMN2 splice up,Luc counter,Rab9 prom act
CCCCCCCCCCCCCCCC(=O)C(F)(F)F,/,/,/,/,.,/
Cc1cc(NC(=O)c2cccs2)ncc1NC(=O)C(C)(C)C,0.89µM,11µM,4.1µM,/,/,1.4µM
Cc1ccc(NS(=O)(=O)c2cccc3nsnc23)cc1[N+](=O)[O-],.,.,.,/,/,.[1.84 µM]
Cc1nn(-c2ccccc2)c(C)c1C(=O)OCC(=O)Nc1ccccc1,?,9.5µM,.,/,/,?
Cc1cc(/C=C2\C(=N)N3C(SCc4ccccc4)=NSC3=NC2=O)c(C)n1Cc1ccccc1,.,21µM,.,.,.,.
COc1ccc(OC)c(/C=C/C(=O)OCC(=O)NCc2cccs2)c1,.,.,.,/,/,.
COc1ccc(-c2ccc(SCC(=O)NC3CCCCC3)nn2)cc1OC,.,5.36µM,.,/,/,?
